Screens as filed in PubChem.
Rows were chosen to be rich in hits. Some 3.4% of all compounds tested hit in one or more screens of this group.
ADAM17 inh – inhibits human ADAM17; P78536; recombinant ADAM17, EDANS/DABCYL FRET peptide cleavage; inhibition, % at 6.95 µM; 0.83% of 370,000 active; AID 720648;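 active means inhibition above the mean of compounds lying between control limits plus 3 SD, set per campaign, cut at about 8.5% in these data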;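 further: 0% = DMSO-only wells as the low control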
KLK7 zymogen act – activates the human kallikrein-7 zymogen. activation, % at 7 µM. P49862. 0.9% of 370,000 active. purified proKLK7, EDANS-DABCYL substrate fluorescence; 100% is mature enzyme control, 0% vehicle;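 active means activation above the mean of all tested compounds plus 3 SD, computed per campaign excluding outliers beyond control limits, cut at about 13% in these data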
ADAM10 inh – inhibits human ADAM10. recombinant ADAM10, EDANS/DABCYL FRET peptide cleavage, 3 h. inhibition, % at 7 µM. 0.62% of 370,000 active. AID 720582;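 active means inhibition above a per-campaign cutoff equal to the mean of compounds falling between control-based bounds plus 3 SD, cut at about 20% in these data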;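 further: 0% = DMSO wells while the 100% control is not disclosed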
Target sequence (O14672 214-748 limits assumed): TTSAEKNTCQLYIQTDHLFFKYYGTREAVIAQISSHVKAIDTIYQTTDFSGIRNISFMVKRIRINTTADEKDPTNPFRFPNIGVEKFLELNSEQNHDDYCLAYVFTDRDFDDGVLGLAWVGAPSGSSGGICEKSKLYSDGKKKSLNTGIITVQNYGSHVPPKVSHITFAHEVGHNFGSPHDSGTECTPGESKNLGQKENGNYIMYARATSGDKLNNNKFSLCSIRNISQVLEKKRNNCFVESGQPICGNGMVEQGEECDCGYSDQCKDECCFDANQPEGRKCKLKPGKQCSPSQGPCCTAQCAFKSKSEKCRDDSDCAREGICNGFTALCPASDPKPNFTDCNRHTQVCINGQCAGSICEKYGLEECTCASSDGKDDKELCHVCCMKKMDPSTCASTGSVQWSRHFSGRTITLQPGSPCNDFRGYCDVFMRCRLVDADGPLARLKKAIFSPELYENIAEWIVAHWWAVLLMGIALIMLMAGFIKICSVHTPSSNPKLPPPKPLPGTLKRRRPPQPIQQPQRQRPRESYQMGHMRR
sPLA2-III inh – Inhibits HGIII-sPLA2 liposome hydrolysis, primary screen | QFRET BODIPY PC-A2 liposome hydrolysis, fluorescence | inhibition, % at 12.2 µM | 0.56% of 370,000 active;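 active means inhibition above mean plus 3 SD of compounds lying within the high and low control bounds, cut at about 19% in these data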;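 further: 0% = median of test compound wells and 100% = no enzyme DMSO wells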
CendR NRP1 mod – NRP-1/CendR interaction modulation. AID 602438. O14786. FAM-RPARPAR peptide binding to NRP-1, fluorescence polarization. 0.85% of 360,000 active. inhibition, % at 25 µM;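 active means inhibition or corrected inhibition above about 18%, plus a signal ratio from 0.5 to 1.5, limit read from the data, passing the limit was not always enough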
ADAM10 confirm – confirmation of inhibitors of human ADAM10 | ADAM10 QFRET peptide cleavage, EDANS fluorescence | AID 743208 | inhibition, % at 6.95 µM | 1% of 2,100 active | shares compounds with ADAM10 inh;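 active means inhibition above about 20% chosen separately for each screening run, limit read from the data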;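 further: 0% = DMSO wells and 100% = marimastat wells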
ADAM17 counter – ADAM17 inhibition, counter-screen for ADAM10 exosite hits; 0.5% of 2,100 active; inhibition, % at 6.95 µM; ADAM17 QFRET peptide cleavage, EDANS fluorescence; shares compounds with ADAM10 inh;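 active means mean triplicate inhibition above the solvent-only control wells' mean plus 3 SD, cut at about 12% in these data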;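 further: 0% = DMSO wells and 100% = marimastat wells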
* = called active by the depositor; · = no result given.

SMILES | ADAM17 inh | KLK7 zymogen act | ADAM10 inh | sPLA2-III inh | CendR NRP1 mod | ADAM10 confirm | ADAM17 counter
Cn1c(N/N=C/c2cccs2)nc2c1c(=O)n(Cc1ccccc1)c(=O)n2C | 5.1 | -1.2 | 26.0* | -9.9 | 0.0 | 8.8 | 5.1
C[C@H](NC(=O)c1nc[nH]c1C(=O)N[C@H](C)c1ccccc1)C(=O)OCc1ccccc1 | 5.3 | 0.8 | 12.7 | -11.9 | 14.7 | · | ·
C=CCC[C@@H](Cc1ccc(F)cc1)C(=O)OC[C@@H]1CCCN1C(=O)[C@@H](CC=C)CC(=O)N(CCO)Cc1ccccc1 | 4.1 | 0.4 | 21.2* | -9.9 | 11.5 | 1.0 | 1.3
CCc1ccc([C@H]2[C@@H]3C(=O)C[C@@H]4C(=O)N(Cc5ccccc5)C(=O)[C@@H]4[C@@H]3CN2S(=O)(=O)c2ccc(C)cc2)cc1 | 3.9 | -0.5 | 23.1* | -31.1 | 20.7 | 6.4 | 2.5
Cc1cc(C)nc(N(C#N)CCOc2ccc(Cl)cc2)n1 | -1.9 | -0.1 | 2.3 | -8.3 | -1.4 | · | ·
COc1cccc2cc3c(nc12)C[C@@H]1CCCC(=O)N2CCC[C@@]12C3 | -11.7 | · | -42.6 | 3.3 | · | · | ·
COc1ccc(CNC(=O)C2CCN(C(=O)c3ccc(-c4ccccc4)cc3)CC2)cc1 | 2.3 | -0.1 | 13.5 | -9.4 | 9.7 | · | ·
COCCCNC(=O)CSc1nnc(-c2cccnc2)n1C1CCCCC1 | -4.5 | 0.0 | -5.1 | 3.8 | · | · | ·
COc1ccc(/C=N/N=C2/NC(=O)CC(C(=O)O)S2)cc1 (stereo not given) | -1.1 | -1.8 | -2.1 | 6.2 | -5.3 | · | ·
COCCN=C1OC(=O)N2C(=O)C3=C4[C@@H](C[C@H]5C(=O)N(c6ccccc6)C(=O)[C@H]5[C@H]4[C@@]12Cc1ccccc1)[C@H]1C(=O)N(c2ccccc2)C(=O)[C@H]1[C@H]3C | 2.9 | 0.8 | -2.4 | -7.3 | 16.4 | · | ·
CC(C)(C)c1cc(CP(=O)(c2ccccc2)c2ccccc2)cc(C(C)(C)C)c1O | 5.2 | -0.7 | 24.5* | 14.1 | 3.9 | 2.1 | 1.1
CCCCn1c(SCc2nc(N)nc(Nc3ccccc3C)n2)nc2ccccc2c1=O | 3.8 | 0.8 | 21.2* | -15.6 | -1.8 | 15.0 | 4.5
O=C(O)CCc1nn2c3ccccc3n(CCO)c2nc1=O | -77.5 | 3.9 | -225.0 | 7.4 | 5.7 | · | ·
COc1ccc(CCn2c(-c3ccc(C(C)(C)C)cc3)n[nH]c2=S)cc1OC | 2.5 | 0.4 | 23.6* | 13.8 | 8.0 | 0.0 | -0.1
CC1CCN(c2ccc(C(=O)O)cc2NS(=O)(=O)c2ccc(Cl)s2)CC1 | -1.4 | -0.4 | -6.2 | -7.9 | · | · | ·
COc1ccccc1CC(=O)NNC(=O)c1cccs1 | -1.3 | -0.1 | -1.8 | 3.8 | -8.5 | · | ·
COc1ccc(S(=O)(=O)NC(C)C(=O)Nc2cccc(C(C)=O)c2)cc1 (stereo not given) | 5.6 | 0.2 | 31.0* | -7.2 | -12.5 | -0.5 | 0.7
CC(=O)NCCC(=O)Nc1sc2c(c1-c1nc3ccccc3[nH]1)CCCC2 | -41.4 | 2.1 | -91.5 | -7.5 | 11.9 | · | ·
Cc1ccc(NC(=S)NNC(=O)c2ccc(N3CCOCC3)c([N+](=O)[O-])c2)cc1Cl | 6.6 | -0.1 | 20.9* | 16.5 | -8.9 | 4.4 | 0.1
O=C(NCc1ccc(OC(F)(F)F)cc1)c1cc(-c2ccccc2)nn1CC1CC(c2cccnc2)=NO1 (stereo not given) | 6.1 | 1.0 | 20.1* | -15.9 | 18.0 | 0.2 | 1.5
OC(COc1ccc2c(c1)CCC2)CN1CCN(c2ccccc2F)CC1 (stereo not given) | 1.6 | 0.4 | 20.4* | -5.9 | -1.3 | 2.4 | -0.3
CCOc1ccc(NC(=O)C2C(c3ccccc3)C2(Cl)Cl)cc1 (stereo not given) | 7.9 | -0.1 | 20.3* | -11.6 | -1.6 | 6.6 | 1.2
O=C1C=C(O)c2cccc(O)c2C1=O | -1.6 | -1.5 | -3.3 | 0.8 | 24.3 | · | ·
CCOC(=O)C1=C(O)C(=O)N(c2ccc(S(N)(=O)=O)cc2)C1c1cccc([N+](=O)[O-])c1 (stereo not given) | -6.1 | -0.4 | 4.7 | -0.8 | 14.9 | · | ·
CCc1ccccc1N(CC(=O)NCc1ccco1)C(=O)CCC(=O)Nc1nccs1 | -7.2 | 0.1 | 88.0* | -3.0 | 10.2 | 1.4 | -0.6
SMILES | ADAM17 inh | KLK7 zymogen act | ADAM10 inh | sPLA2-III inh | CendR NRP1 mod | ADAM10 confirm | ADAM17 counter
O=C(CN1CCN(c2nc(-c3ccccc3)cs2)CC1)Nc1ccc(F)cc1F | 4.6 | 0.3 | 12.6 | -2.7 | · | · | ·
COC(=O)CSc1cc(SCC(=O)OC)c(C#N)c(SCC(=O)OC)c1 | -0.5 | 0.7 | -18.3 | -6.9 | -1.9 | · | ·
O=C(/C=C/c1ccccc1)NC(NC(=S)Nc1cccc(Cl)c1)C(Cl)(Cl)Cl (stereo not given) | -1.9 | 0.0 | -2.0 | -7.6 | 0.7 | · | ·
O=C1C(O)=C(O)C(=O)c2ccccc21 | -2.4 | 3.4 | -19.3 | 11.8 | 2.2 | · | ·
COc1cccc(NC(=O)CN2C(=O)CSc3ccc(S(=O)(=O)N4CCC(C)CC4)cc32)c1 | 3.3 | 0.4 | 20.6* | -8.8 | -4.4 | 2.6 | 1.3
COc1ccccc1NS(=O)(=O)c1cccc(C(=O)OCc2nc3ccccc3s2)c1 | 7.7 | 0.3 | 21.1* | -38.5 | -11.6 | 6.6 | 1.7
N#CNC(=Nc1cccc(F)c1)SCc1ccccc1F | 4.0 | -0.2 | 22.9* | -45.6 | -0.5 | -0.1 | -0.1
Nc1cccc(CCc2ccncc2)c1 | 0.2 | -0.4 | 21.1* | 5.1 | 9.8 | -0.1 | 0.2
Cc1nn(-c2cccc(Cl)c2)c2c1C(c1ccncc1)C(C#N)=C(N)O2 (stereo not given) | -4.1 | 0.2 | 4.1 | -6.7 | -10.9 | · | ·
CC(C)CCCCCCCCc1cccc(O)c1C(=O)O | 4.3 | -0.5 | 19.2 | -35.0 | · | · | ·
C[C@H]1[C@@H](OC(=O)Nc2ccccc2F)CC[C@@]23CCCN2C(=O)CCC[C@@H]13 | -2.1 | · | -0.8 | -4.3 | · | · | ·
COc1ccc(C)c2sc(N(CCCN(C)C)C(=O)c3ccc(S(=O)(=O)N4CCc5ccccc5C4)cc3)nc12 | -9.3 | -2.4 | 30.8* | -10.2 | 2.5 | 21.2* | 10.9
O=C1C=C[C@H]2CC[C@@H](O)[C@@H]1[C@@H]2Sc1ccccc1 | -3.5 | 0.1 | -1.3 | 13.2 | · | · | ·
O=S(=O)(Nc1cccc(-c2ccc(N3CCCCCC3)nn2)c1)c1ccc(C(F)(F)F)cc1 | 7.5 | 0.5 | 24.1* | -42.4 | -5.3 | 5.6 | 2.6
CC(=O)C1(C(=O)NCc2ccccc2)CC(c2ccccn2)=NO1 (stereo not given) | -5.6 | 0.4 | -21.4 | 13.7 | · | · | ·
Clc1cccc(CON/C=N/c2ncnc3sccc23)c1 | 6.4 | -0.5 | 21.2* | 1.6 | -9.3 | 2.2 | 0.7
O=C(Nc1c(-c2ccc(F)cc2)nc2ncccn12)c1ccc(F)cc1 | -105.2 | 11.5 | -372.7 | 0.3 | · | · | ·
